Results taken from PubChem BioAssay.
The source made the active and inactive calls. Unless noted, no rule for the calls is given here.

Tests used:
[1] = A549 cell viability effects, profiling panel, calcein-AM fluorescence, 48 h, basal (AID 1162); conditions: higher = more signal; also: test concentration not given here
[2] = adipocyte viability effects, profiling panel, cell-based, 3T3-L1 adipocytes, calcein-AM fluorescence, 48 h, basal (AID 1163); conditions: 3T3-L1 adipocytes viability, higher = more signal; also: test concentration not given here
[3] = HepG2 cell viability effects, profiling panel, calcein-AM fluorescence, 48 h, basal (AID 1164); conditions: higher = more signal; also: test concentration not given here
[4] = MM1S cell viability effects, profiling panel, calcein-AM fluorescence, 48 h, basal (AID 1165); conditions: higher = more signal;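 also: viability of MM1S multiple myeloma cells under basal unstimulated conditions; test concentration not given here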
[5] = basal RPMI8226 viability, no added stimulus, profiling panel, cell-based, calcein-AM fluorescence, 48 h, PK04 Diversity Set (AID 1166); conditions: RPMI8226 myeloma viability, higher = more signal;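 also: cells grown under basal conditions without added stimulus; test concentration not given here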
[6] = basal HepG2 mitochondrial membrane potential changes, profiling panel, cell-based, JC-1 fluorescence, 24 h, 100 nL compound (AID 1167); conditions: higher = more signal; also: test concentration not given here
[7] = basal 3T3-L1 adipocyte mitochondrial potential changes, profiling panel, cell-based, JC-1 fluorescence, 3T3-L1 adipocytes, 24 h, 100 nL compound (AID 1168); conditions: JC-1 mitochondrial fluorescence, higher = more signal, called active from +8 up or from −8 down; also: test concentration not given here
[8] = basal RPMI8226 mitochondrial membrane potential changes, profiling panel, cell-based, JC-1 fluorescence, 24 h, 100 nL compound (AID 1169); conditions: RPMI8226 myeloma, JC-1 mitochondrial potential fluorescence, higher = more signal; also: test concentration not given here
[9] = basal MM1S mitochondrial membrane potential changes, profiling panel, cell-based, JC-1 fluorescence, 24 h, 100 nL compound (AID 1170); conditions: higher = more signal; also: test concentration not given here
[10] = A549 lung cancer cell viability effects, profiling panel, resazurin fluorescence, 24 h, PK04 Diversity Set (AID 1171); conditions: higher = more signal, called active from +8 up or from −8 down; also: test concentration not given here
[11] = HepG2 liver cancer cell viability effects, profiling panel, resazurin fluorescence, 24 h, PK04 Diversity Set (AID 1172); conditions: higher = more signal; also: test concentration not given here
[12] = basal S. cerevisiae growth modulation, no modifier, primary screen, OD600, strain BY4716, 24 h, basal condition (AID 1173); conditions: OD600, 24 h, higher = more signal, called active from +8 up or from −8 down
[13] = MM1S myeloma cell viability, profiling panel, resazurin fluorescence, basal, 24 h, PK04 Diversity Set (AID 1174); conditions: higher = more signal, called active from +8 up or from −8 down;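 also: MM1S multiple myeloma cell line; test concentration not given here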
[14] = molecular target: Dihydroorotate dehydrogenase (quinone), mitochondrial (Plasmodium falciparum (isolate 3D7)) (UniProt Q08210); assay: PfDHODH enzyme inhibitors, primary screen, biochemical, C-terminal His tag, absorbance 600 nm (AID 1175); conditions: DCIP absorbance 600 nm, higher = more signal, called active from +8 up or from −8 down;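 also: recombinant parasite enzyme with a five histidine tag at its C terminus; test concentration not given here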
[15] = P. aeruginosa biofilm formation inhibitors, primary screen, strain PAO1, LB-PBS medium, absorbance 600 nm (AID 1176); also: test concentration not given here; conditions: P. aeruginosa PAO1 growth/biofilm, A600, 12 h; higher = more signal
[16] = S. cerevisiae RM11-1a growth modifiers, primary screen, strain RM11-1a, OD600, basal, 24 h (AID 1177); conditions: OD600, 24 h, higher = more signal, called active from +8 up or from −8 down;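 also: cultures grown under basal conditions with no added stressor; test concentration not given here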
[17] = E. coli acrAB mutant growth effects, primary screen, E. coli filamentation inducers, strain DRC39, OD650, 24 h (AID 1178); conditions: higher = more signal, called active from +8 up or from −8 down;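 also: growth measured as culture turbidity by optical density at 650 nm; test concentration not given here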
[18] = E. coli acrAB mutant growth effects, primary screen, E. coli filamentation inducers, strain DRC39, OD650, 48 h (AID 1179);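 also: screen aims at cell division blockers that make cells filament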; conditions: E. coli DRC39 delta-acrAB growth, higher = more signal, called active from +8 up or from −8 down
[19] = RPMI8226 myeloma cell viability, profiling panel, resazurin fluorescence, basal, 24 h, PK04 Diversity Set (AID 1180); conditions: higher = more signal;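 also: RPMI8826 multiple myeloma cell line at 5000 cells per well; test concentration not given here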
[20] = molecular target: E3 ubiquitin-protein ligase XIAP (Homo sapiens) (UniProt P98170); assay: XIAP binders, primary screen, biophysical, small-molecule microarray, fluorescence 635 nm (AID 1181); conditions: small-molecule microarray binding, higher = more signal;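 also: score merges 667 nm emission and signal to noise over triplicate slides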
E3 ubiquitin-protein ligase XIAP (Homo sapiens), sequence (P98170 whole entry, looked up): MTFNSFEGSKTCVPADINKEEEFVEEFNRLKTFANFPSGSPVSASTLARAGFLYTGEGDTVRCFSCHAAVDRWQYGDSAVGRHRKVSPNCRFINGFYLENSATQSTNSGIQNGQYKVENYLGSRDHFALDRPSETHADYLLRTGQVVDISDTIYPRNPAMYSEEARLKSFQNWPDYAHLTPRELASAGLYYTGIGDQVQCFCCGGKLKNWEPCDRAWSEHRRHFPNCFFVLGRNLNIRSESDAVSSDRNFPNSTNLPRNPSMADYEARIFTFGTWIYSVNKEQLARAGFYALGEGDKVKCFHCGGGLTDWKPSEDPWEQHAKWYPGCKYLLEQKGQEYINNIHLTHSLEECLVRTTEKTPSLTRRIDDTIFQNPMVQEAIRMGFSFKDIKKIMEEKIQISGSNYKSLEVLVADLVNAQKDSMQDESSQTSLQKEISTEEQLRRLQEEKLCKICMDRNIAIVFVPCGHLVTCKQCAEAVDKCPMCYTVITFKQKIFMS

Dihydroorotate dehydrogenase (quinone), mitochondrial (Plasmodium falciparum (isolate 3D7)), sequence (Q08210 whole entry, looked up): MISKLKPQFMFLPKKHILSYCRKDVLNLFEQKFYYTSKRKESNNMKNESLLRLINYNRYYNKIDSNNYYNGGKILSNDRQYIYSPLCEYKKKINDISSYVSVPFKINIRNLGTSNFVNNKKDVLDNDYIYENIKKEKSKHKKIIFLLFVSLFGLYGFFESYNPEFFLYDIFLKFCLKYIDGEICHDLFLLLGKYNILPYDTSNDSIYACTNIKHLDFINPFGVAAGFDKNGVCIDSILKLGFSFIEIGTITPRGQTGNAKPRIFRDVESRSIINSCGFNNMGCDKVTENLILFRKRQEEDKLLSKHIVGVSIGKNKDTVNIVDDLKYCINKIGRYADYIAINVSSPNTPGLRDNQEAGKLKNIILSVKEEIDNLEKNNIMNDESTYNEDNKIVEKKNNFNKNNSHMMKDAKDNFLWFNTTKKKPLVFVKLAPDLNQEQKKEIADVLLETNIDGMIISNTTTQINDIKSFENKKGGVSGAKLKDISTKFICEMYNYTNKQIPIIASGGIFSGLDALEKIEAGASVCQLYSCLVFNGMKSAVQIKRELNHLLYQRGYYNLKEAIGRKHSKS

| SMILES | z-score [1] | z-score [2] | z-score [3] | z-score [4] | z-score [5] | z-score [6] | z-score [7] | z-score [8] | z-score [9] | z-score [10] | z-score [11] | z-score [12] | z-score [13] | composite z-score [14] | z-score [15] | z-score [16] | z-score [17] | z-score [18] | z-score [19] | composite z-score [20] |
| --- | --- | --- | --- | --- | --- | --- | --- | --- | --- | --- | --- | --- | --- | --- | --- | --- | --- | --- | --- | --- |
| O=C1O[C@@H](c2ccccc2)[C@@H](c2ccccc2)N2[C@@H](c3ccccc3OCCO)[C@]3(C(=O)Nc4ccc(C#CCCO)cc43)[C@@H](C(=O)NC[C@H](O)c3ccccc3)[C@H]12 | -0.31 | 0.323 | 0.997 | 0.16 | -0.0269 | -1.16 | 0.00583 (inactive) | -0.471 | -0.596 | 0.682 (inactive) | 0.5 | 1.29 (inactive) | 0.253 (inactive) | 0.873 (inactive) | 0.614 (inactive) | 2.96 (inactive) | 0.797 (inactive) | 0.367 (inactive) | -2.7 | -0.0669 |
| COC(=O)[C@@]1(Cc2ccccc2)[C@H]2c3cc(C(=O)N(C)C)n(Cc4ccc(C(F)(F)F)nc4)c3C[C@H]2CN1C(=O)c1ccccc1 | -1.28 | 0.286 | -0.628 | -0.214 | -0.559 | 1.71 | -1.09 (inactive) | -0.727 | -0.79 | 0.22 (inactive) | -0.634 | 2.47 (inactive) | -1.11 (inactive) | -0.125 (inactive) | 0.563 (inactive) | 1.02 (inactive) | -0.46 (inactive) | 0.03 (inactive) | -0.693 | -0.242 |
| CCOC(=O)C1=C[C@@H](C(C)(C)C)N(S(=O)(=O)c2ccc(C)cc2)[C@H]1c1ccc(C#N)cc1 | -0.368 | -0.316 | -1.12 | -2.79 | -2.17 | 1.63 | -0.398 (inactive) | -0.372 | -0.555 | 1.69 (inactive) | -0.718 | 2.25 (inactive) | -0.153 (inactive) | -0.158 (inactive) | 0.16 (inactive) | 1.56 (inactive) | -0.264 (inactive) | -0.361 (inactive) | -1.22 | -0.0559 |
| C=CC[C@@]1(C(=O)OC)N=C(c2ccc(OCCCO)cc2)O[C@@H]1c1ccccc1N=[N+]=[N-] | -1.28 | 1.02 | -0.361 | -0.473 | -3.03 | 1 | 0.645 (inactive) | -0.983 | 0.0955 | -1 (inactive) | -0.0361 | -1.28 (inactive) | -0.768 (inactive) | 1.09 (inactive) | -0.043 (inactive) | 1.72 (inactive) | 0.906 (inactive) | -1.05 (inactive) | -0.937 | 0.0142 |
| CCOC(=O)C[C@H]1[C@H](OC(=O)c2ccccc2-c2ccccc2)[C@@H](NC(=O)C2CCCCC2)c2cc(OCCCO)ccc2N1C(=O)c1ccc2ccccc2n1 | 0.448 | -0.87 | 0.581 | -0.742 | -1.3 | -0.28 | 1.19 (inactive) | -0.21 | -0.621 | -0.417 (inactive) | -0.872 | 0.818 (inactive) | -0.0667 (inactive) | 0.338 (inactive) | -0.177 (inactive) | 0.743 (inactive) | -0.53 (inactive) | -0.12 (inactive) | 0.131 | -0.0351 |
